Compound activity as filed in PubChem.
A selection: hits, their analogues and other compounds. The true share with any hit is near 0.86%.
CDC25B-CDK2 inh: human CDC25B-CDK2/CyclinA binding inhibition. 94,000 tested, 0.72% active. HTRF CDC25B-CDK2/CyclinA binding, anti-His/anti-Flag; stronger effect = higher value. z-score (no concentration beside the values); in the data active means z-score above about 3.2
HIV TAR-Tat: HIV-1 TAR-Tat binding disruption; HIV-1 TAR RNA, Tat peptide displacement FRET; stronger effect = higher value; z-score (no concentration beside the values); 100,000 tested, 0.6% active; AID 1259389; active means z-score of 3 or more in at least 2 runs
Each line names hits and unclear results; the compound was inactive in the other large screens.

CCn1c2ccccc2c2cc(CN3CCN(S(C)(=O)=O)CC3)ccc21	none
CCCn1cnc2cc(NCc3ccc(C)cc3)ccc21	CDC25B-CDK2 inh 13.5
O=C(NC1CCCCC1)c1cnn2c3c(cnc12)CCCCC3	none (no result: CDC25B-CDK2 inh)
OCCCNC(=S)Nc1ccc2nc(-c3ccccc3)c(-c3ccccc3)nc2c1	CDC25B-CDK2 inh 5.86 (no result: HIV TAR-Tat)
CN(C)c1cc(NCCN2CCCCC2)c2c3c(onc13)-c1ccccc1C2=O	none
CCc1ccc(C2CC(=O)N3CN(c4ccccc4)CSC3=C2C#N)cc1 (stereo not drawn)	CDC25B-CDK2 inh 4.5
O=C(O)CCC(=O)Nc1ccc(S(=O)(=O)N2CC(=O)NC(=O)C2)cc1	none (no result: HIV TAR-Tat)
COc1cc2c(NC3CCN(C)CC3)cc(N3CCCCN(C)CC3)cc2cc1OCCOCCN(C)C	HIV TAR-Tat 8.27 (no result: CDC25B-CDK2 inh)
COc1ccc(CNc2cc(C)nc3c(-c4ccc(OC)c(OC)c4)c(C)nn23)cc1	none
O=C(O)c1sccc1S(=O)(=O)Nc1ccccc1N1CCOCC1	CDC25B-CDK2 inh 19 (no result: HIV TAR-Tat)
CCCn1c(CCC(=O)NCCc2sccc2C)nc2cccnc21	none
O=C(NCC1CCCO1)c1cccc(N2C(=O)CCS2(=O)=O)c1 (stereo not drawn)	none
Cc1cc2nc(-c3cc(NC(=S)NC(=O)c4cccc(Cl)c4)ccc3O)oc2cc1C	none (no result: HIV TAR-Tat)
CC1CC(=O)Nc2cc(S(=O)(=O)Nc3cccc(Cl)c3)ccc2S1 (stereo not drawn)	none (no result: CDC25B-CDK2 inh)
O=C(CN1C=NS(=O)(=O)c2ccccc21)c1ccccc1	none (no result: CDC25B-CDK2 inh)
COc1cccc(C2CC(=O)N3CN(Cc4ccccc4)CSC3=C2C#N)c1 (stereo not drawn)	CDC25B-CDK2 inh 5.25
Cc1ccc(Cc2nnc(-c3cc(N)ccc3F)o2)cc1	HIV TAR-Tat 34 (no result: CDC25B-CDK2 inh)
CCCSc1ncc(Cl)c(C(=O)Nc2nnc(C)s2)n1	none
Cc1cc(C)n(-c2cc(Nc3ccc(F)cc3)ncn2)n1	none (no result: CDC25B-CDK2 inh)
CCOC(=O)C1CCCN(c2cc(NCCCC(=O)O)c3c4c(onc24)-c2ccccc2C3=O)C1 (stereo not drawn)	CDC25B-CDK2 inh 10.6, HIV TAR-Tat 20.7
CC1CC(=O)Nc2cc(S(=O)(=O)Nc3ccc(-c4ccno4)cc3)ccc2S1 (stereo not drawn)	none (no result: CDC25B-CDK2 inh)
COc1ccccc1C(=O)c1c(N)c(-c2nc(-c3ccccc3OC)cs2)c2ccccn12	none
O=C1c2ccccc2-c2onc3c(N4CCN(C5CCCCC5)CC4)cc(NCCO)c1c23	none
Cc1c(NC(=O)c2ccc3c(c2)OCO3)c(-n2cnnc2)nn1C	none
O=C(c1noc2c1COc1ccccc1-2)N1CCN(c2ccccc2F)CC1	none
Cn1c(=O)c2c(-c3ccccc3Br)n(-c3cccc4cccnc34)cc2n(C)c1=O	CDC25B-CDK2 inh 16
O=C1CC(c2ccco2)Cc2[nH]c(=O)c(-c3nc(-c4ccc(Oc5ccccc5)cc4)cs3)cc21 (stereo not drawn)	none
O=c1[nH]c2ccc(NCc3ccc4c(c3)OCO4)cc2[nH]1	none
CCCCN1CC(c2nc3ccccc3n2CCCOc2ccc(Cl)cc2)CC1=O (stereo not drawn)	none
CC(C)CCN1CSC2=C(C#N)C(c3ccc(Cl)cc3)CC(=O)N2C1 (stereo not drawn)	none
O=C(C1CCCN(S(=O)(=O)N2CCCCC2)C1)N1CCN(c2ccccc2)CC1 (stereo not drawn)	HIV TAR-Tat 15 (no result: CDC25B-CDK2 inh)
Cc1cc(NCc2ccc3c(c2)OCO3)n2nc(-c3ccco3)nc2n1	none (no result: CDC25B-CDK2 inh)
O=C(C1CCCN(S(=O)(=O)N2CCOCC2)C1)N1CCN(c2ccc(F)cc2)CC1 (stereo not drawn)	none (no result: CDC25B-CDK2 inh)
CC1Cc2ccccc2N1S(=O)(=O)c1ccc2c(c1)oc(=O)n2C (stereo not drawn)	none (no result: HIV TAR-Tat)
COC(=O)C1=C(OC(=O)CN2C(=O)CCC2=O)c2ccccc2S(=O)(=O)N1C	none
CN1C2=C(C(=O)CC(C)(C)C2)C(c2cccs2)C2=C1CC(C)(C)CC2=O	CDC25B-CDK2 inh 16 (no result: HIV TAR-Tat)
COc1ccccc1N1CCN(C2=C(C(=O)N3CCOCC3)S(=O)(=O)c3ccccc32)CC1	none (no result: CDC25B-CDK2 inh)
Cc1oc(C(C)(C)C)cc1C(=O)/C(C#N)=C/Nc1ccccc1	none (no result: HIV TAR-Tat)
Clc1ccccc1/C=C/c1nn2c(-c3ccncc3)nnc2s1	none
O=C(NCc1ccc(F)cc1)C1=Cc2cc(Br)ccc2OC1	none (no result: CDC25B-CDK2 inh)
C=CCN1C(=S)Nc2cccc[n+]2[B-]1(CCCC)CCCC	CDC25B-CDK2 inh 3.9 (no result: HIV TAR-Tat)
FC(F)(F)C(=C(SSCc1ccccc1)C(F)(F)C(F)(F)F)C(F)(F)F	CDC25B-CDK2 inh 4.3 (no result: HIV TAR-Tat)
CCOC(=O)C1CCN(c2ccc([N+](=O)[O-])s2)CC1	HIV TAR-Tat 3.46 (no result: CDC25B-CDK2 inh)
CC1CCN(c2c(-c3ccc(C(C)C)cc3)c(=O)c2=O)CC1	none (no result: CDC25B-CDK2 inh)
O=C(c1cnn2c(C(F)F)cc(-c3ccccc3)nc12)N1CCCC1c1cccs1 (stereo not drawn)	none
COc1ccc(C2CC(=O)N3CN(c4ccc(OC)cc4OC)CSC3=C2C#N)c(OC)c1 (stereo not drawn)	none
COC(=O)c1ccc(C2/C(=C(/O)c3ccc(C)cc3)C(=O)C(=O)N2c2cccnc2)cc1 (stereo not drawn)	CDC25B-CDK2 inh 12
